Results: PubChem BioAssay (NCATS)
Several values for one entry are separate records, joined by “and”; a condition that tells them apart may be missing. Equal entries are not always repeated. Results filed as inconclusive are left out. Activity calls are given as the source filed them. Unless noted, calls follow the shape of the full dose curve.

Key:
[1] = target: Bile acid receptor (Homo sapiens) (UniProt Q96RI1); test: qHTS assay for small molecule antagonists of farnesoid X receptor signaling (AID 588526); also: % is scaled to controls: 0 for no effect and ±100 for the full control effect
Chain of Bile acid receptor (Homo sapiens) (Q96RI1 whole entry, looked up): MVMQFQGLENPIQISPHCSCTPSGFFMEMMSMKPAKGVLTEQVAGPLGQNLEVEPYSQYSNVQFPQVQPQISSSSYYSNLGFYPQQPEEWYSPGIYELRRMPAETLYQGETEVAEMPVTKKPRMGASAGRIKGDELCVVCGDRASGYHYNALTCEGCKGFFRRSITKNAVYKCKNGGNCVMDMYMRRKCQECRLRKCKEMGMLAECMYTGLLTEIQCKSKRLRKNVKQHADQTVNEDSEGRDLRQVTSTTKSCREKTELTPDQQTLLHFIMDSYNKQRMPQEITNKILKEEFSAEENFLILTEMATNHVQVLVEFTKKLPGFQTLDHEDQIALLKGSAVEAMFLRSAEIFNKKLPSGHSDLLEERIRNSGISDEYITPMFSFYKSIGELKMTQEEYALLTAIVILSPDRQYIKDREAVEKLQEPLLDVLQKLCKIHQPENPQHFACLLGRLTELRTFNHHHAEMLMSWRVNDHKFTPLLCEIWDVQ
Method in brief: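 Antagonist mode: titrated compounds tested against chenodeoxycholic acid stimulation (normalized to 50 uM CDCA and DMSO) in GeneBLAzer HEK293T cells for 16 h. Beta-lactamase read by CCF4 fluorescence; IC50 from Hill fits.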

[2] = target: Peroxisome proliferator-activated receptor gamma (Homo sapiens) (UniProt P37231); test: qHTS assay for small molecule agonists of peroxisome proliferator-activated receptor gamma signaling (AID 588536; active = well fitted curve in the direction sought with a large enough effect in the signal ratio, with a control signal flat, not every such curve was filed as active; the % refers to the signal ratio;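 also: 0% = DMSO basal wells and 100% = rosiglitazone at 2 µM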)
Chain of Peroxisome proliferator-activated receptor gamma (Homo sapiens) (P37231 whole entry, looked up): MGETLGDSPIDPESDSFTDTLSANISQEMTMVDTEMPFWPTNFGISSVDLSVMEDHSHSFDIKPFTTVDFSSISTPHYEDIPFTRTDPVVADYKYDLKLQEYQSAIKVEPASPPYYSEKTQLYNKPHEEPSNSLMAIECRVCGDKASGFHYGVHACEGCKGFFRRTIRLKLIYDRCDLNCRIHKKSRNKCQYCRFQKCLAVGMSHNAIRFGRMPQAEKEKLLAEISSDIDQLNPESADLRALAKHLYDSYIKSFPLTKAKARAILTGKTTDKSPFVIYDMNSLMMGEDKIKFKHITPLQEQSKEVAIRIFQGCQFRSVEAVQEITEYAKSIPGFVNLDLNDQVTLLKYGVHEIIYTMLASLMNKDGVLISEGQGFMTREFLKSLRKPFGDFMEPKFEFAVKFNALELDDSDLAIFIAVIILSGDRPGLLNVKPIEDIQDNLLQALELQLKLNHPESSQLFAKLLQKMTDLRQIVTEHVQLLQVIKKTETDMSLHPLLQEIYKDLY
Method in brief: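 HEK293 UAS-bla reporter line, 1% charcoal/dextran FBS; titration, 16 h, 37 C; CCF4 loading 2 h RT; fluorescence 460/530 nm. Normalized to rosiglitazone 2 uM = 100%, DMSO = 0%.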

[3] = target: Peroxisome proliferator-activated receptor gamma (Homo sapiens) (UniProt P37231); test: qHTS assay for small molecule antagonists of peroxisome proliferator-activated receptor gamma signaling (AID 588537; active = well fitted inhibition curve with a large enough effect in the signal ratio, with a control signal flat, not every such curve was filed as active; the % refers to the signal ratio;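 also: reporter cells co-stimulated with 50 nM rosiglitazone agonist during compound treatment; % of control where 0% means no effect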)
Method in brief: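 PPARγ-UAS-bla HEK293 cells (3000/well) in 1% charcoal/dextran-stripped FBS are treated with compound, then stimulated with 50 nM rosiglitazone for 16 h at 37 °C. Read-out is CCF4 β-lactamase fluorescence after 2 h at RT. IC50 comes from Hill fits normalised to rosiglitazone and DMSO.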

[4] = target: Peroxisome proliferator-activated receptor delta (Homo sapiens) (UniProt Q03181); test: qHTS assay for small molecule antagonists of peroxisome proliferator-activated receptor delta signaling (AID 588535; active = well fitted inhibition curve with a large enough effect in the signal ratio, with a control signal flat, not every such curve was filed as active; the % refers to the signal ratio)
Chain of Peroxisome proliferator-activated receptor delta (Homo sapiens) (Q03181 whole entry, looked up): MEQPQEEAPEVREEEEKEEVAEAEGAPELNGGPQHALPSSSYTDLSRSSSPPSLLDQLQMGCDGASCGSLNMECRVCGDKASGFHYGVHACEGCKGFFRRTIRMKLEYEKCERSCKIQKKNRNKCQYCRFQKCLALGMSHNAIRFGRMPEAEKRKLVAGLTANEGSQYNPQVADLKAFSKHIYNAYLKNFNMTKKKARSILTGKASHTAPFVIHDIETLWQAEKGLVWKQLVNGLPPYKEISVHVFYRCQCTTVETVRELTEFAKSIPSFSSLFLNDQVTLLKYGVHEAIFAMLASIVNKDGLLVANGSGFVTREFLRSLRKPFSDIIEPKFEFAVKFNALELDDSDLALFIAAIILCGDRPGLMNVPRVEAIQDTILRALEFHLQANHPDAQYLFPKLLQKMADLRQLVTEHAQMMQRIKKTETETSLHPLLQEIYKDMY
Method in brief: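 Antagonist-mode beta-lactamase reporter (GeneBLAzer PPAR-delta-UAS-bla) in HEK293T cells, 2% charcoal/dextran FBS, 4000 cells/well. Compound titrations, 18 h at 37 C; CCF4 ratio read, IC50 and efficacy from Hill fits.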

[5] = target: Thyroid hormone receptor beta (Homo sapiens) (UniProt P10828); test: qHTS assay for small molecule antagonists of thyroid hormone receptor beta signaling (AID 588547; active = well fitted inhibition curve with a large enough effect in the signal ratio, with a control signal flat, not every such curve was filed as active; the % refers to the signal ratio;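 also: cells stimulated with 0.4 nM T3 agonist during compound exposure; series mostly up to about 77 µM; % is scaled to controls: 0 for no effect and ±100 for the full control effect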); conditions: TR-UAS-bla HEK293, beta-lactamase ratio, antagonist mode, 18 h
Chain of Thyroid hormone receptor beta (Homo sapiens) (P10828 whole entry, looked up): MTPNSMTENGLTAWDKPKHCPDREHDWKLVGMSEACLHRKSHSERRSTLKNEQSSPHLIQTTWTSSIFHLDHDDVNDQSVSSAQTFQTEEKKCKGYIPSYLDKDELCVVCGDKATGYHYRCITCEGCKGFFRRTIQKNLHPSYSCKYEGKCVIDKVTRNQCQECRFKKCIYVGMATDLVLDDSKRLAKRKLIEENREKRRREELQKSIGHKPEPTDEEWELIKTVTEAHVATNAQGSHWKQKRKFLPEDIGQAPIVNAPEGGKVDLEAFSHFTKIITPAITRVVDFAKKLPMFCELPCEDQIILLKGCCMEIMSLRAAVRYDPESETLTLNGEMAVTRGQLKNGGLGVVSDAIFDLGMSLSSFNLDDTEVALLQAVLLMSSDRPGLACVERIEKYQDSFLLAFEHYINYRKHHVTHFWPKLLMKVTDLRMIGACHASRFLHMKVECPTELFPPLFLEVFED
Method in brief: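 TR-UAS-bla GripTite HEK293 cells in 2% charcoal/dextran FBS medium; compounds 0.59 nM to 92 uM with T3 at 0.4nM final, 18 h at 37 C. Beta-lactamase read by CCF4 fluorescence (460/530 nm); Hill fits gave IC50 and efficacy.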

[6] = qHTS assay for small molecule activators of the nuclear factor-kappa B (NF-kB) signaling pathway (AID 651749; active = well fitted activation curve with a large enough effect in the signal ratio; the % refers to the signal ratio; also: series mostly up to about 77 µM; % of control where 0% means no effect); conditions: NF-kB-bla ME-180 cells, beta-lactamase FRET ratio, 16 h; activation: stronger effect = higher value
Method in brief: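 NF-kB-bla ME-180 cells carrying a beta-lactamase reporter under an NF-kB response element, 2,000 cells/well, exposed to compound for 16 hr at 37C; FRET-based beta-lactamase fluorescence read-out of pathway activation.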

O=C(O)CCCCCCC(=O)O
inactive: Potency [1] | outcome [2] | Potency [3]

CCCC[O][Al]([O]CCCC)[O]CCCC
inactive: Potency [1] | Potency [4] | outcome [2] | Potency [3]

CC(COCC(C)OC(=O)c1ccccc1)OC(=O)c1ccccc1 (configuration not stated)
inactive: Potency [1] | Potency [4] | activity change % (negative = inhibition) [5] -7.07%

CCCCCCCC/C=C\CCCCCCCCO
inactive: Potency [4] | outcome [2] | Potency [3] | activity change % (negative = inhibition) [5] -5.71% | activation [6] -1.39%

CCC(O)OCCCOC (configuration not stated)
inactive: Potency [4] | Potency [3] | activity change % (negative = inhibition) [5] -6.47% | activation [6] 1.22%

CCCCCCCC[Si](OCC)(OCC)OCC
inactive: Potency [4] | outcome [2] | Potency [3] | activity change % (negative = inhibition) [5] 3.89% | activation [6] 1.32%

Cc1ccc2c(c1)C(=O)OC2=O
inactive: Potency [4] | outcome [2] | Potency [3] | activity change % (negative = inhibition) [5] -5.6%

COC(OC)(C(=O)c1ccccc1)c1ccccc1
inactive: Potency [4] | outcome [2] | Potency [3] | activity change % (negative = inhibition) [5] -4.01% | activation [6] 0.121%

Oc1ccc2ccccc2c1N=Nc1ccccc1
inactive: Potency [1] | outcome [2] | activation [6] 0.732%

CC(C)C(=O)OC(=O)C(C)C
inactive: activity change % (negative = inhibition) [5] 8.71%

CC(C)CC(C)(O)C#CC(C)(O)CC(C)C (configuration not stated)
inactive: outcome [2] | Potency [3] | activity change % (negative = inhibition) [5] 20.8% | activation [6] -0.882%

CC1=CC(=O)CC(C)(C)C1
inactive: Potency [4] | Potency [3] | activity change % (negative = inhibition) [5] 1.58%

C=C(C)C(=O)OCCOCCOCCOC(=O)C(=C)C
inactive: outcome [2] | activity change % (negative = inhibition) [5] -12.3%

COc1cc(Cl)c(OC)cc1N
inactive: Potency [4] | outcome [2] | Potency [3]

CCCCCCCC/C=C\CCCCCCCC(=O)OC
inactive: Potency [4] | outcome [2] | Potency [3] | activation [6] -2.39%

CCOCCOCCOCC
inactive: outcome [2] | Potency [3] | activity change % (negative = inhibition) [5] -11.8% | activation [6] -0.223%

CCCCCCCCCC(=O)OC
inactive: Potency [1] | Potency [4] | outcome [2] | Potency [3] | activation [6] 0.17%

CC(C)CCCCOC(=O)c1ccccc1C(=O)OCCCCC(C)C
inactive: Potency [4] | outcome [2] | Potency [3] | activation [6] -2.54%

CCOC(=O)NCCOc1ccc(Oc2ccccc2)cc1
inactive: Potency [1] | Potency [4] | outcome [2] | activation [6] 2.75%

O=C(c1ccccc1)c1ccc(O)c(O)c1O
inactive: Potency [4]

CC(COc1ccc(C(C)(C)C)cc1)OS(=O)OCCCl (configuration not stated)
inactive: Potency [1] | Potency [4] | activity change % (negative = inhibition) [5] -14.9%

CCCCCCCCCCCCCCC
inactive: activity change % (negative = inhibition) [5] 5.8% | activation [6] -1.21%

C=CCCCCCCCCCC
inactive: Potency [4] | outcome [2]

COC(=O)c1ccc(I)cc1S(=O)(=O)NC(=O)Nc1nc(C)nc(OC)n1
inactive: outcome [2] | Potency [3] | activity change % (negative = inhibition) [5] -17%

CC(=O)c1c(C)c([N+](=O)[O-])c(C(C)(C)C)c([N+](=O)[O-])c1C
inactive: Potency [4] | outcome [2] | Potency [3] | activity change % (negative = inhibition) [5] 11% | activation [6] -2.72%

CCCCCCCCCCCC[N+](C)(C)C
inactive: Potency [4] | Potency [3] | activation [6] -3.69%

COCCOCCOCCO
inactive: Potency [4]

CCCCCCCCCCCCN
inactive: Potency [4] | Potency [3] | activity change % (negative = inhibition) [5] -7.43% | activation [6] -1.82%

CCCCCCCCCCCCCCN(C)C
inactive: outcome [2] | activation [6] -1.59%

CCOC(=O)C(C)Oc1ccc(Oc2nc3ccc(Cl)cc3o2)cc1 (configuration not stated)
inactive: Potency [3] | activation [6] 2.54%

CCCC/C=C\CCCCCCCCCC=O
inactive: Potency [1] | Potency [4] | outcome [2] | activation [6] -0.297%

CCCCCCC(O)CCCCCCCCCCC(=O)OC (configuration not stated)
inactive: Potency [4] | activity change % (negative = inhibition) [5] -2.76% | activation [6] -0.158%

CC(C)(N=C=O)c1cccc(C(C)(C)N=C=O)c1
inactive: Potency [4] | outcome [2] | Potency [3] | activity change % (negative = inhibition) [5] -9.67% | activation [6] -0.946%

CCNc1nc(NC(C)CC)nc(OC)n1 (configuration not stated)
inactive: outcome [2] | Potency [3]

CCCCCCCCCCCCc1ccccc1
inactive: Potency [1] | Potency [4] | outcome [2] | activation [6] 1.6%

CCOCCOCCOCCO
inactive: Potency [1] | outcome [2] | Potency [3] | activity change % (negative = inhibition) [5] 8.91% | activation [6] -1.33%

CC(C)CCCCCCCCCCCCCCC(=O)O
inactive: outcome [2]

Cc1ccc(C(C)(C)C)c(O)c1
inactive: Potency [1] | outcome [2] | Potency [3] | activation [6] 0.363%

C=CCOc1nc(OCC=C)nc(OCC=C)n1
inactive: Potency [4] | outcome [2] | activity change % (negative = inhibition) [5] 11.9% | activation [6] 0.86%

c1ccc2c(c1)ccc1c3ccccc3ccc21
inactive: Potency [1] | Potency [4] | outcome [2] | Potency [3] | activity change % (negative = inhibition) [5] 1.89% | activation [6] -0.747%

C=CC(=O)OCCOc1ccccc1
inactive: Potency [4] | outcome [2] | Potency [3] | activity change % (negative = inhibition) [5] -3.52%

CCCCC(CC)COC(C)=O (configuration not stated)
inactive: Potency [4] | Potency [3] | activation [6] -1.18%

CC(C)Nc1nc(N)nc(Cl)n1
inactive: outcome [2] | Potency [3] | activity change % (negative = inhibition) [5] -8.47% and 11% | activation [6] 0.272% and 0.556%

COC(=O)c1ccc(CNS(C)(=O)=O)cc1S(=O)(=O)NC(=O)Nc1nc(OC)cc(OC)n1
inactive: Potency [3] | activation [6] 1.5%

CCCCC(CC)CN1C(=O)C2C3C=CC(C3)C2C1=O (configuration not stated)
inactive: outcome [2] | activity change % (negative = inhibition) [5] 4.69% | activation [6] 0.646%
